# Screen size: about 52,000 compounds; about 4,300 (8.3%) were called active. Cut-off read from the data, not from the text of the source: active = survival mostly below about 52% (no sharp cut-off); inactive = mostly above about 56%. What follows is part of a selection rich in actives, with near analogues and random picks from the rest.
# Test system: DeltatarO mutant
# Assay: growth inhibition of S. aureus wild type versus tarO mutant, primary screen, teichoic acid synthesis inhibitors, RN4220, OD600 (AID 463173)
# Conditions: OD600, 18 h, stronger effect = lower value, screened at 18.75 µg/mL (by protocol)
row,Structure (SMILES),survival
1,Cc1ccc2cccc(NC(=O)c3cccc4c(Br)cccc34)c2n1,134% (inactive)
2,Cc1ccc(C(C)C)c(OCC(O)CN2CCN(c3ccccc3F)CC2)c1 (stereo not given),-5% (active)
3,O=C(O)c1cc(N2C(=O)C3CC=CCC3C2=O)ccc1NCc1cccnc1 (stereo not given),90% (inactive)
4,CCC(=O)NCc1nc2ccccc2n1Cc1ccccc1,122% (inactive)
5,COc1ccc(N(C(=O)Cn2nnc3ccccc32)C(C(=O)NCc2ccccc2)c2ccc(F)cc2)cc1 (stereo not given),42% (active)
6,CC(Oc1ccc(F)cc1)C(=O)N1CCC(c2nc3ccccc3s2)CC1 (stereo not given),58% (inactive)
7,COc1ccc(N(C(=O)c2ccc(Cl)cc2)S(=O)(=O)c2ccc(C)cc2)cc1,68% (inactive)
8,COc1ccccc1-c1ccnc2c(-c3ccc(Br)cc3)c(C)nn12,94% (inactive)
9,Cn1c(Oc2cccc(Cl)c2)nc2c1c(=O)n(Cc1ccccc1Cl)c(=O)n2C,66% (inactive)
10,Cc1ccccc1CNC(=O)c1ccc(CS(=O)Cc2ccc(Cl)cc2)o1 (stereo not given),79% (inactive)
11,O=C(Cn1c(SCCOc2ccc(Cl)cc2)nc2ccccc21)N1CCCCC1,50% (inactive)
12,CN(C)c1ccc(C(CNS(=O)(=O)c2ccc(Br)cc2)N2CCOCC2)cc1 (stereo not given),74% (inactive)
13,CC(C)(C)OC(=O)N1CCC(c2c(C(=O)NCc3ccco3)cnn2-c2ccc(F)cc2)CC1,88% (inactive)
14,Cc1cc(C)c(Cn2c(CCNC(=O)c3ccco3)nc3ccccc32)c(C)c1,59% (inactive)
15,Cc1cccc(CCNCc2cc3cc4c(cc3[nH]c2=O)OCO4)c1,85% (inactive)
16,O=C(Nc1cccnc1)c1cc(-c2cccc(Cl)c2)on1,115% (inactive)
17,O=C(Nc1ccc(O)c(-c2nc3ccccc3o2)c1)c1ccc(-c2cccc(Cl)c2)o1,49% (inactive)
18,Cc1cccc(-c2noc(CN(C(C)C)S(=O)(=O)c3ccc(Br)cc3)n2)c1,45% (active)
19,CCCCNc1cc(NC2CCCCC2)c2c3c(onc13)-c1ccccc1C2=O,92% (inactive)
20,COCCN(Cc1ccc(C)c(Br)c1)S(=O)(=O)c1ccc2[nH]c(=O)ccc2c1,20% (active)
21,Cc1nc2ccccc2n1CCc1nc2c3ccccc3nc(SCC(=O)Nc3ccc(Br)cc3F)n2n1,98% (inactive)
22,O=C(Nc1cccc(Br)c1)c1cc(-c2ccc3c(c2)OCCO3)on1,47% (inactive)
23,CCn1ccc2cc(S(=O)(=O)N3CCCN(C(=O)Nc4cccc(Cl)c4)CC3)ccc21,83% (inactive)

row,Structure (SMILES),survival
1,CC(C)CCNC(=O)c1ccc(Cn2c(=O)c3cccn3c3cccnc32)cc1,64% (inactive)
2,O=C(O)c1ccc(CNCc2ccccc2Cl)s1,88% (inactive)
3,N#Cc1cnc(SCc2ccccc2)nc1N,39% (active)
4,O=C(Nc1ccc(Cl)c(-c2nc3ccccc3o2)c1)c1cccc2c(Cl)cccc12,84% (inactive)
5,Cc1ccccc1Nc1c(-c2ccc(Br)o2)nc2ccc(Cl)cn12,37% (active)
6,COc1ccc(Cl)cc1C(=O)Nc1ccc2nc(Nc3cccc(Cl)c3)cc(C)c2c1,93% (inactive)
7,COc1ccc(C(=O)CC2(O)C(=O)N(CCc3ccccc3)c3ccc(Br)cc32)cc1OC (stereo not given),53% (inactive)
8,Cc1ccc(NC(=O)N2CCc3cc(S(=O)(=O)N4CCC(C)CC4)ccc32)cc1,96% (inactive)
9,Cc1cccc(NC(c2ccccc2C)c2ccc3ccc(C)nc3c2O)n1 (stereo not given),0% (active)
10,COc1ccc(N2CCN(CCCNC(=O)c3cc(Nc4ccc(OC)cc4OC)nc4ccccc34)CC2)cc1,87% (inactive)
11,CCN(CC)S(=O)(=O)c1ccc(-n2cnnn2)c(C)c1,111% (inactive)
12,Cc1cc(C)c(-c2n[nH]c3c2C(c2ccccc2F)N(Cc2ccco2)C3=O)c(O)c1 (stereo not given),2% (active)
13,COc1ccc(Br)cc1CNC(=O)CCSCc1ccc(C)cc1,81% (inactive)
14,CCN(CC)CCOC(=O)c1ccc(NC(=O)c2cc3cc(OC)ccc3oc2=O)cc1,73% (inactive)
15,Cc1ccc2oc(=O)n(CCNC(=O)Nc3ccc(Cl)cc3)c2c1,72% (inactive)
16,CCc1nc2c(cnn2-c2ccccc2)c(=O)n1-c1ccc(Br)cc1,86% (inactive)
17,Cc1ccc(OC(=O)CSc2nnc(-c3ccco3)n2-c2ccccc2)cc1,52% (inactive)
18,CCOC(=O)CSc1nc2sc3c(c2c(=O)n1CC)CCCC3,58% (inactive)
19,O=C(CCS(=O)(=O)c1nc(-c2cccs2)cc(C(F)(F)F)n1)Nc1ccc(F)c(Cl)c1,67% (inactive)
20,Cc1c2cnn(CC(=O)NCc3ccc(Cl)cc3)c(=O)c2c(C)n1Cc1ccc(F)cc1,62% (inactive)
21,O=C(Cn1c(=O)n(Cc2ccc3c(c2)OCO3)c(=O)c2ccc(C(=O)NC3CCCCC3)cc21)Nc1ccccc1F,76% (inactive)
22,Cc1ccc(Nc2cc(C(=O)NC3CCCC3)c3ccccc3n2)c(C)c1,77% (inactive)
23,COc1cc(C2CC(=O)N(c3ccccc3)C3=C2C(=O)OC3)cc(OC)c1OC (stereo not given),72% (inactive)

row,Structure (SMILES),survival
1,Cc1cc(Cl)ccc1NC(=O)c1cccc(NC(=O)N2CCSc3ncccc32)c1,74% (inactive)
2,COc1ccc(NC(=O)c2c(NC(=O)c3ccc(Br)cc3)sc3c2CCCC3)cc1,169% (inactive)
3,CCOc1ccccc1CNC(=O)c1nc(-c2ccc(Cl)cc2)n2c1CCCCC2,67% (inactive)
4,CCc1cc(C(=O)Nc2cnn(Cc3ccc(F)cc3)c2)no1,50% (inactive)
5,CCOC(=O)c1cc(C)n(CC2CCC(C(=O)Nc3ccc(Cl)cc3)CC2)c1C (stereo not given),46% (active)
6,COc1ccc(NC(=O)CSc2nc(-c3ccco3)cc(C(F)(F)F)n2)c(OC)c1,56% (inactive)
7,COc1ccc(CCNC(=O)CCc2c(C)nc3cc(-c4ccccc4OC)nn3c2C)c(OC)c1,54% (active)
8,CCc1ccc(-n2c(=O)c3ccccc3n(CC(=O)NCCc3ccc(OC)c(OC)c3)c2=O)cc1,91% (inactive)
9,CCOC(=O)c1cc(-c2ccccc2)n(-c2cccc(C(=O)Nc3cccc(SC)c3)c2)c1C,32% (active)
10,O=C1NC(c2ccccc2)/C(=C(\O)c2ccccc2)C1=O (stereo not given),70% (inactive)
11,CCc1ccc(NC(=O)C(CC)n2c(=O)c(-c3ccccc3NC(C)=O)nc3ccccc32)cc1 (stereo not given),65% (inactive)
12,O=C(O)CCC(=O)Nc1sc2c(c1C(=O)Nc1ccccc1)CCCCC2,92% (inactive)
13,Cc1ccc2c(c1)-c1ncc(C(=O)c3ccccc3O)cc1CO2,3% (active)
14,CCOc1ccc(NC(=O)Cn2c3ncccc3c(=O)n2-c2ccc(CC)cc2)cc1,85% (inactive)
15,Cc1ccc(Oc2c(C(F)(F)F)oc3cc(OCC(=O)NC4CCCCC4)ccc3c2=O)cc1,46% (active)
16,Cc1ccc2oc(-c3cc(NC(=O)c4cccs4)cc(C)c3O)nc2c1,138% (inactive)
17,O=C(Cc1ccc(F)cc1)N1CCC(c2nc3c(nnn3Cc3ccc(Cl)cc3)c(=O)[nH]2)CC1,27% (active)
18,CCn1c(=O)c2cc(C(=O)Nc3cc(C)c(Cl)cc3OC)sc2c2ccccc21,69% (inactive)
19,O=C(NCc1ccc(F)cc1)c1cc2c(s1)-c1ccccc1SC2,45% (active)
20,COc1ccc(/C=C/C(=O)Nc2sc(C)c(C)c2C(=O)O)cc1,60% (inactive)
21,CCOc1ccccc1CNC(=O)Cn1c(=O)c2cccn2c2ccc(F)cc21,68% (inactive)
22,O=C(Nc1ccc(Cl)cc1-c1nc2ccccc2s1)c1ccco1,74% (inactive)
23,Cc1cccc(-c2noc(CN(C(=O)c3ccccc3Cl)C(C)C)n2)c1,62% (inactive)

row,Structure (SMILES),survival
1,CCN1CCN(CCCNC(=O)Cn2c(-c3cccs3)cc3ccccc32)CC1,78% (inactive)
2,N#Cc1cc2c(cc1C#N)Oc1ccccc1O2,103% (inactive)
3,COc1ccc(C)cc1NC(=O)c1cn(C)c(=O)c2cc(OC)c(OC)cc12,72% (inactive)
4,CC(C)(C)NC(=O)c1cnn(-c2ccccc2)c1C1CCN(C(=O)OC(C)(C)C)CC1,78% (inactive)
5,COc1ccc(CNC(=O)c2cc3c(=O)oc4ccc(C)cc4c3s2)c(OC)c1,86% (inactive)
6,COc1ccc(C(=O)Nc2ccccc2C(=O)OCc2cc(=O)n3c4c(sc3n2)CCCC4)cc1,72% (inactive)
7,Cc1nn(CC(=O)NCc2ccc(N(C)C)cc2)c(=O)c2nn(-c3ccccc3)c(C)c12,83% (inactive)
8,CCOc1ccc(-c2cc(C(=O)NCc3ccccc3)c3c(-c4ccc(CC)cc4)[nH]nc3n2)cc1,47% (active)
9,Cc1ccc(-c2nc3ncccc3o2)cc1NC(=O)c1cccc(OCC(C)C)c1,42% (active)
10,CCOc1cc(C(Nc2cc(C)ccn2)c2ccc3cccnc3c2O)ccc1OC (stereo not given),146% (inactive)
11,O=C(Nc1cc(-c2nc3ccccc3o2)ccc1Cl)c1cccc2c(Cl)cccc12,56% (inactive)
12,Cc1ccc(CNC(=O)CCCn2c(=O)c3ccccc3n(CC(=O)Nc3ccc(C)cc3)c2=O)cc1,89% (inactive)
13,CCC(C(=O)NCc1ccco1)n1nc(C)c2c(C)n(-c3ccc(C)cc3)nc2c1=O (stereo not given),73% (inactive)
14,CC(C)Sc1ncc(Cl)c(C(=O)Nc2nnc(C(C)C)s2)n1,69% (inactive)
15,Cc1ccc2oc(=O)n(CCNC(=O)Nc3ccccc3C)c2c1,109% (inactive)
16,CC(=O)N1CCc2c(sc3nc(SCC(N)=O)n(-c4ccc(F)c(Cl)c4)c(=O)c23)C1,75% (inactive)
17,COCCn1c(C)cc(O)c(C(c2ccccc2)N2CCN(c3ccccc3)CC2)c1=O (stereo not given),49% (inactive)
18,CCSc1ncc(Cl)c(C(=O)N(Cc2ccccc2)c2ccc(OC)cc2)n1,100% (inactive)
19,Cc1ccc(-c2nc(CSc3nnc(C)n4c3cc3occc34)c(C)o2)cc1,72% (inactive)
20,O=C(CCn1c(=O)c2cccn2c2cccnc21)N1CCN(c2cccc(C(F)(F)F)c2)CC1,39% (active)
21,COc1ccc(NC(=O)C2=C(C)C(=O)OC23CCN(C(C)C)CC3)cc1Cl,83% (inactive)
